Source: PubChem (several laboratories)
V-ATPase pH: yeast V-ATPase proton transport regulation by pHLuorin; AID 504577; 0.37% of 350,000 active; S. cerevisiae, pHLuorin cytosolic pH fluorescence; response, % at 10 µM; in the data active = response mostly above about 7.3%, no sharp cut-off; inactive = mostly below about 5.4%; note: actives read high
Mot1-301 SUMO: SUMOylation pathway inhibition by Mot1-301 growth rescue. S. cerevisiae Mot1-301 growth rescue, ATP luminescence, 38.5C; percent above DMSO median, 100 means doubled. growth rescue, % at 18.8 µM. 1% of 320,000 active. AID 2716;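 active = every valid replicate shows activation above 250% relative to neutral control wells; inactive = the rest, any valid replicate at or below 250%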;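 note: OY570 slx delta 5 strain wells were the positive control but not used for scaling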
Efflux pump inh: antifungal efflux pump inhibition, Nile Red retention; S. cerevisiae Candida pump triplex; inhibition, % at 10 µM; 0.44% of 330,000 active; AID 485275;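 active = plate passing quality check with inhibition over a set limit, or well fluorescence over plate mean plus 4 SD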;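 note: Nile Red retained in pooled yeast measured as flow cytometry median fluorescence; 0% = buffer negative control and 100% = Enniatin B positive control; higher means more Nile Red kept so more efflux inhibition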
AI-2 QS modul: modulators of Vibrio harveyi AI-2 quorum sensing system; Vibrio harveyi JMH597 AI-2 luminescence/OD600 ratio, 9 h; stronger effect = lower value; strain lacks LuxN and CqsS sensors; 0 = neutral-control median; activity change, % at 7.5 µM; 0.4% of 300,000 active; AID 2094; in the data active = activity change below about -75%, passing the limit was not always enough;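 note: luminescence divided by OD600 gain over 9 h not by final OD600 alone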
ATG4B inhibitor: inhibitors of human ATG4B cysteine protease. 0.51% of 340,000 active. ATG4B cleavage of LC3-PLA2, NBD-HPC fluorescence, 1 h. inhibition, % at 8.33 µM. Q9Y4P1; in the data active = inhibition above about 40%
Target sequence (Q9Y4P1 whole entry, looked up): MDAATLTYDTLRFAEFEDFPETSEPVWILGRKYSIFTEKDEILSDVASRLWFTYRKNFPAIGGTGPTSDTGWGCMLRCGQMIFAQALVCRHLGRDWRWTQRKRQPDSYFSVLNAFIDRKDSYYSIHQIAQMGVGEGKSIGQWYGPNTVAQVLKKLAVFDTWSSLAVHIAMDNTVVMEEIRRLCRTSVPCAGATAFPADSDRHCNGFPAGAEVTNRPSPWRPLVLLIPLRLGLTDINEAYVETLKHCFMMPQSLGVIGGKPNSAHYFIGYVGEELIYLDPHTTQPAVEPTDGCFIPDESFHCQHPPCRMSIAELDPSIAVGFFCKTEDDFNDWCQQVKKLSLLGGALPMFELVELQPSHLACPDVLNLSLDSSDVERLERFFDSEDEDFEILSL
ATG4B conf: ATG4B (human) inhibition, single-dose confirmed. AID 504757. 92% of 320 active. shares compounds with ATG4B inhibitor. ATG4B protease fluorescent substrate cleavage assay. inhibition, % at 8.33 µM; in the data active = inhibition above about 39%
PLA2 ctr: counter-screen for ATG4B inhibitors: human phospholipase A2; shares compounds with ATG4B inhibitor; inhibition, % at 8.33 µM; purified PLA2, NBD-C6-HPC fluorescence, 45 min; 66% of 1,600 active; in the data active = inhibition above about 50%
* = called active by the depositor; · = no result shown. Shown are actives, neighbours in structure and some others; about 2.5% of the full set was active somewhere.

SMILES | V-ATPase pH | Mot1-301 SUMO | Efflux pump inh | AI-2 QS modul | ATG4B inhibitor | PLA2 ctr | others
O=C(NCC(=O)N1CCN(Cc2c(F)cccc2Cl)CC1)c1cccs1 | 0 | · | · | · | · | ·
COc1cccc(Cn2cc(-c3cccc(C(F)(F)F)c3)nn2)c1 | 1 | -12 | 0 | 12 | 50* | 68*
N#Cc1ccc(CC(=O)c2ccccc2)[nH]c1=O | -1 | · | · | · | -8 | ·
NC(=O)C1Cc2ccccc2CN1C(=O)c1cccc(Oc2ccccc2)c1 (configuration not stated) | 0 | -11 | 0 | -8 | 47* | 94*
O=C1C=CN(C2OC(CO)C(O)C2O)C(=O)C1 (configuration not stated) | -3 | · | · | · | · | ·
COc1ccccc1NC(=S)NC(NC(=O)c1ccco1)C(Cl)(Cl)Cl (configuration not stated) | -4 | -8 | 0 | 23 | 4 | ·
COc1ccc(OC)c(NC(=O)CN(c2ccc(C)cc2)S(=O)(=O)c2c(C)n[nH]c2C)c1 | 0 | -1 | 0 | · | -7 | ·
CC1Cc2ccccc2N1S(=O)(=O)c1cccc(C(=O)N2Cc3ccccc3CC2C(N)=O)c1 (configuration not stated) | 0 | 8 | 0 | · | 68* | 68*
CC1CCN(c2ccc(N3C(=O)C4CCCCC4C3=O)cc2[N+](=O)[O-])CC1 (configuration not stated) | -2 | 151 | 0 | 27 | -4 | ·
COC(=O)CSc1nc2cc(Cl)ccc2c(=O)n1C1CCCC1 | 3 | 2 | 0 | 28 | 46* | 26 | ATG4B conf=61*
CN1CCSc2ccc(C(=O)NCc3cccc(Br)c3)cc21 | -1 | 5 | 0 | 2 | 41* | 57*
O=S1(=O)C=CC(c2ccccc2)C1 (configuration not stated) | -1 | -4 | 0 | 7 | -2 | ·
COc1ccc(CNC(=O)Nc2ccc(C)cc2C)cc1 | 1 | 9 | 0 | 15 | -3 | ·
O=C(c1cc(-c2ccco2)on1)N1CCc2ccccc2C1 | 4 | 255 | 0 | 18 | 46* | 58*
CCOC(=O)C1(Cc2ccccc2C(F)(F)F)CCN(C2CCN(C(C)=O)CC2)CC1 | 2 | -9 | 0 | 18 | 1 | ·
CC(CNC(=S)Nc1cc(F)cc(F)c1)CSc1ccc(Cl)cc1 (configuration not stated) | 1 | 6 | 0 | -5 | 46* | 69*
COc1ccccc1CNC(=O)COC(=O)c1cc(=O)c2ccccc2o1 | 1 | 6 | 0 | · | -2 | ·
O=C1[C@H](Cc2ccccc2)NCC=CC[C@H](c2ccc(Cl)cc2)N1Cc1ccccc1 | 5 | · | · | · | 57* | 70*
c1ccc(CSc2nnc3c(n2)OC(c2ccco2)Nc2ccccc2-3)cc1 (configuration not stated) | 6 | 11 | 0 | 4 | 42* | 8 | ATG4B conf=96*
O=C(C1=C(c2ccccc2)C(=O)c2ccccc2C1=O)c1ccccc1 | -1 | · | · | 19 | 45* | 51*
CC(CC(=O)NNC(=O)c1cccc(Cl)c1)c1ccccc1 (configuration not stated) | -4 | -7 | 0 | 24 | 1 | ·
COc1ccc(Br)cc1/C=C(\C(=O)O)c1ccc(S(=O)(=O)N2CCCCC2)s1 | 6 | 37 | 0 | · | 84* | 87*
O=C(NCCc1ccccc1)C1CCC(=O)N1C1CCCC1 (configuration not stated) | -1 | -15 | 0 | 12 | -1 | ·
CN1CCOCCOCCN(C)C1=O | 0 | -5 | 0 | 11 | -12 | ·
COc1ncnc2c1ncn2CCCN[C@H](C)c1cccc2ccccc12 | 2 | · | · | · | · | ·
O=C(NCCC1=CCCCC1)Nc1ccc2nsnc2c1 | 0 | 13 | 0 | -53 | 46* | 50
